Shown are actives, neighbours in structure and some others; about 1.4% of the full set was active somewhere.
Bfl-1 Bim block: human Bim-Bfl-1 interaction inhibition; 190,000 compounds, 0.12% hits; inhibition, % at 10 µM; Bead-based flow cytometry, Bim-Bfl-1 binding inhibition; Q16548; AID 1008
Target sequence (Q16548 whole entry, looked up): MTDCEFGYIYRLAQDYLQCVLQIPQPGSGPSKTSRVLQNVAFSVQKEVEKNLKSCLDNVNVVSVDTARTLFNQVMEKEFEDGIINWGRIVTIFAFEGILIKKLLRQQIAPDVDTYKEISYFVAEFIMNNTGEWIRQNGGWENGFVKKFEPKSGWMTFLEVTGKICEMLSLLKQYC
Bim-Bcl-B: disrupts Bim peptide binding to human Bcl-B; Q9HD36; bead-based flow cytometry; inhibition, % at 10 µM; 190,000 compounds, 0.073% hits; AID 951
Bim-Bcl-2: inhibitors of Bim-Bcl-2 interaction, human | P10415 | Bead-based flow cytometry, Bim peptide-Bcl-2 binding | inhibition, % at 10 µM | 190,000 compounds, 0.06% hits; in the data active means inhibition above about 40%
Target sequence (P10415 whole entry, looked up): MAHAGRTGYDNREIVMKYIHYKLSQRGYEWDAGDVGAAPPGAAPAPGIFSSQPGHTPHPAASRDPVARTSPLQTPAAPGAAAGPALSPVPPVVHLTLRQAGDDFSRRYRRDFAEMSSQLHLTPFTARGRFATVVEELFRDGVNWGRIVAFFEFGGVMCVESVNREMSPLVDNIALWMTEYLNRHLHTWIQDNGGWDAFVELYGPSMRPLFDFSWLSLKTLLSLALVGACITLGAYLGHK
Wee1 degr inh: inhibitors of human Wee1 degradation | P30291 | HeLa Luc-Wee1K328M stability, luciferase luminescence; 100% = proteasome inhibitor MG132 effect | reporter increase, % at 5 µM | 220,000 compounds, 1.2% hits | AID 1321;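 active means activation above the mean of all tested compounds plus 3 SD, set per screening run, cut at about 8.8% in these data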;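 further: cells exposed to compound for 20 h before luminescence read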
Bcl-XL Bim block: inhibitors of Bim-Bcl-XL interaction, human. inhibition, % at 10 µM. 190,000 compounds, 0.04% hits. Bim peptide-Bcl-XL binding, bead flow cytometry, fluorescence. AID 1007. Q07817
Bim-Bcl-W: inhibitors of Bim-Bcl-W interaction, human; Q92843; bead-based flow cytometry, Bim peptide-Bcl-W binding; inhibition, % at 10 µM; 190,000 compounds, 0.02% hits; AID 952;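 further: higher means less fluorescent Bim peptide bound to Bcl-W beads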
Wee1 stab conf: human Wee1 degradation inhibition, confirmation; shares compounds with Wee1 degr inh; 1,100 compounds, 4% hits; activation, % at 5 µM; HeLa Luc-Wee1K328M degradation, luminescence; vehicle 0%, proteasome-blocked wells 100%; in the data active means activation above about 8.9%
Numbers stand for hits; – = inactive; · = no result given. Unless noted, no stated cut-off is given here; in the data, active means inhibition above about 40%.

SMILES | Bfl-1 Bim block | Bim-Bcl-B | Bim-Bcl-2 | Wee1 degr inh | Bcl-XL Bim block | Bim-Bcl-W | Wee1 stab conf
O=C1C=CC(=O)N1c1cccc(-c2ccccc2)c1 | · | · | · | – | · | · | ·
CCN(CCC(=O)Nc1cc([N+](=O)[O-])ccc1OC)Cc1ccccc1 | – | – | – | 13 | – | – | –
COCCSc1nnc(NC(=O)C2CC(=O)N(c3ccccc3)C2)s1 (stereo not drawn) | – | – | – | – | – | – | ·
COc1cc(N/N=C(\C)c2ccc(O)c(C)c2)nc(-c2ccccc2)n1 | – | – | – | – | – | – | ·
CNC(=O)c1ccc(OC2CSC2)cc1 | – | – | – | – | – | – | ·
CCC1CCCCN1C(=S)NC1CCCCC1 (stereo not drawn) | – | – | – | 13.9 | – | – | –
Cc1cccc(C)c1-n1c(SCC(=O)Nc2ccc(C(=O)O)cc2)nnc1-c1cccc(S(=O)(=O)N(C)C)c1 | – | – | – | 12 | – | – | –
Cc1noc(C)c1Cn1nc(C(=O)O)c2ccccc2c1=O | – | – | – | 11.9 | – | – | –
O=C(OCC1OC(n2cnc3c(N(C(=O)c4ccccc4)C(=O)c4ccccc4)ncnc32)C(O)C1F)c1ccccc1 (stereo not drawn) | – | – | – | 11.0 | – | – | –
CCc1cccc2c(C(=S)N3CCCC3)c[nH]c12 | – | – | – | 14.3 | – | – | –
COc1ccc2nc(NC(=O)c3cccnc3SC)sc2c1 | – | – | – | – | – | – | ·
CNCC(O)COc1ccccc1 (stereo not drawn) | – | – | – | – | – | – | ·
O=C(/C=C/c1cccnc1)/C=C/c1cccnc1 | · | · | · | 17.6 | · | · | 21.6
Cc1ccc(-c2cn(-c3ccccc3)c(SCC(N)=O)n2)cc1C | – | – | – | – | – | – | ·
CCOC(=O)C1CCN(C(=O)Nc2ccc3c(c2)nc(C)n3C)CC1 | – | – | – | – | – | – | ·
CCCCNC(=O)COc1ccccc1[N+](=O)[O-] | – | – | – | – | – | – | ·
C#CCOCCOCCOCCNc1nc(N2CCN(C(=O)[C@H]([C@@H](C)CC)n3cc([C@@H](N)CC(C)C)nn3)CC2)nc(N2CCN(C(=O)[C@H](CCCCN)n3cc([C@@H](N)C(C)CC)nn3)CC2)n1 (stereo partly drawn) | – | – | – | 15 | – | – | –
Cc1ccc(OCC(=O)N/N=C2/SCC(=O)N2Cc2ccco2)cc1 | – | – | – | 12 | – | – | –
NNC(=O)c1ccc(CN2C(=O)c3cccc4cccc2c34)cc1 | – | – | – | – | – | – | ·
COc1cc(N/N=C(\C)c2ccc(N)cc2)nc(-c2ccccc2)n1 | – | – | – | 12.1 | – | – | –
CC(=O)Nc1ccc(NC2=C(Cl)C(=O)c3ccccc3C2=O)cc1 | – | – | – | – | – | – | ·
Cc1nc2ccc(NC(=O)N3CCCCC3)cc2nc1C | – | – | – | – | – | – | ·
O=C(N1CCCC1)C12CC3CC(CC(C3)C1)C2 | – | – | – | – | – | – | ·
CC(/C=N/NC(=O)Cn1cnc2c1c(=O)n(C)c(=O)n2C)=C\c1ccccc1 | – | – | – | – | – | – | ·
Cc1ccccc1OCC(=O)N(CC(C)C)c1c(N)n(CC(C)C)c(=O)[nH]c1=O | · | · | · | – | · | · | ·
SMILES | Bfl-1 Bim block | Bim-Bcl-B | Bim-Bcl-2 | Wee1 degr inh | Bcl-XL Bim block | Bim-Bcl-W | Wee1 stab conf
O=C1CCC([N+](=O)[O-])C(c2cccc(Br)c2)N1 (stereo not drawn) | – | – | – | – | – | – | ·
CN1/C(=C\C(=O)Nc2cccc(Cl)c2)C(C)(C)c2ccccc21 | – | – | – | 19.3 | – | – | –
O=C(c1cc(=O)[nH]c2ccccc12)N1CCc2ccccc2C1 | – | – | – | – | – | – | ·
CC1CN(S(=O)(=O)c2ccc(NC(=O)c3cc(-c4ccccc4O)n[nH]3)cc2)CC(C)O1 (stereo not drawn) | – | – | – | – | – | – | ·
CCn1cc(C(=O)OCC(=O)N2C(C)CCCC2C)c(=O)c2ccc(C)nc21 (stereo not drawn) | – | – | – | 11.3 | – | – | –
O=C(NCC1CCCO1)c1ccc2c(c1)C(=O)N(C1CCCCC1)C2=O (stereo not drawn) | – | – | – | – | – | – | ·
CCCOc1ccc(C(=O)CCN2CCN(C(=O)OCC)CC2)cc1 | – | – | – | 17 | – | – | –
CC(C)C(=O)Nc1cccc(-c2cn3ccccc3n2)c1 | – | – | – | – | – | – | ·
CC(C)(C)c1ccc(C(=O)Nc2ccc(F)cc2)s1 | · | · | · | 12.1 | · | · | –
O=C(CSc1nnc(Cc2ccccc2)n1-c1ccccc1)NNC(=O)Cc1ccccc1 | – | – | – | 16.9 | – | – | –

Bioassay records from PubChem BioAssay.
